Where “and” joins values, the source holds several entries; their conditions need not be identical. Equal entries are not always repeated. Screen size: about 5,500 compounds; about 2,000 (36%) were called active. Another 18% or so got no clear call; they are omitted. Cut-off read from the data, not from the text of the source: active = normalized growth mostly below about 0.91 (no sharp cut-off); inconclusive = no clear call, values can overlap the other calls; inactive = mostly above about 0.92. The list shows a part of the results.
Assay: chemical genetic growth profiling, strain panel (AID 1159580);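 note: tested at 20 µM; growth read once vehicle control cultures reached saturation at 30 °C; 1 = growth at the plate median or of vehicle wells; lower values mean less growth of the strain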
Conditions: S. cerevisiae deletion strains, growth OD

Measured: normalized growth

Cc1cccc(C)c1NC1=NCCCS1
inactive: locus YAL013W, strain DEP1, active compounds read low 0.999 | locus YAL021C, strain ccr4, active compounds read low 1.03 | locus YAL026C, strain drs2, active compounds read low 0.986 | locus YAL030W, strain snc1, active compounds read low 1 | locus YAL040C, strain CLN3, active compounds read low 0.978 | locus YBL061C, strain skt5, active compounds read low 1 | locus YBR009C, strain hhf1, active compounds read low 1.02 | locus YBR021W, strain FUR4, active compounds read low 0.99 | locus YBR023C, strain chs3, active compounds read low 1.02 | locus YBR171W, strain sec66, active compounds read low 1.02 | locus YBR229C, strain ROT2, active compounds read low 1 | locus YBR231C, strain swc5, active compounds read low 0.997 | locus YBR279W, strain paf1, active compounds read low 1 | locus YCL011C, strain gbp2, active compounds read low 1.02 | locus YCL016C, strain dcc1, active compounds read low 1 | locus YCL029C, strain bik1, active compounds read low 0.974 | locus YCL061C, strain MRC1 (second series), active compounds read low 1.01 | locus YCL061C, strain MRC1, active compounds read low 1 | locus YCL069W, strain vba3, active compounds read low 1 | locus YCR088W, strain abp1, active compounds read low 1 | locus YDL005C, strain med2, active compounds read low 0.995 | locus YDL035C, strain GPR1, active compounds read low 0.979 | locus YDL040C, strain nat1, active compounds read low 1 | locus YDL074C, strain BRE1, active compounds read low 1.03 | locus YDL101C, strain DUN1, active compounds read low 1 | locus YDL134C, strain PPH21, active compounds read low 0.982 | locus YDL185W, strain tfp1, active compounds read low 0.947 | locus YDL192W, strain arf1, active compounds read low 0.987 | locus YDR001C, strain nth1, active compounds read low 1.01 | locus YDR069C, strain doa4, active compounds read low 1.02 | locus YDR101C, strain arx1, active compounds read low 0.995 | locus YDR137W, strain rgp1, active compounds read low 1 | locus YDR150W, strain NUM1, active compounds read low 0.996 and 1.01 | locus YDR159W, strain sac3, active compounds read low 0.991 | locus YDR162C, strain NBP2, active compounds read low 0.97 | locus YDR195W, strain ref2 0.977 | locus YDR297W, strain sur2, active compounds read low 1.01 | locus YDR318W, strain mcm21, active compounds read low 0.972 | locus YDR334W, strain swr1, active compounds read low 1.01 | locus YDR335W, strain msn5, active compounds read low 1.01 | locus YDR363W, strain ESC2, active compounds read low 1.02 | locus YDR388W, active compounds read low 0.994 | locus YDR392W, strain spt3, active compounds read low 1.01 | locus YDR502C, strain sam2, active compounds read low 0.991 | locus YEL003W, strain gim4, active compounds read low 1.01 | locus YEL037C, strain rad23, active compounds read low 1.01 | locus YEL061C, strain CIN8 (second series), active compounds read low 1.01 | locus YEL061C, strain CIN8, active compounds read low 1 | locus YER002W, strain NOP16, active compounds read low 1.01 | locus YER015W, strain faa2, active compounds read low 1.01 | locus YER016W, strain bim1, active compounds read low 1.01 | locus YER110C, active compounds read low 0.976 | locus YER111C, strain swi4, active compounds read low 1.01 | locus YER155C, strain BEM2 (second series), active compounds read low 1.01 | locus YER155C, strain BEM2, active compounds read low 0.995 | locus YER167W, strain BCK2, active compounds read low 0.99 | locus YFR010W, strain ubp6, active compounds read low 1.02 | locus YGL078C, strain dbp3, active compounds read low 0.983 | locus YGL086W, strain mad1, active compounds read low 0.998 | locus YGL167C, strain pmr1, active compounds read low 1.01 | locus YGL173C, strain kem1, active compounds read low 1.01 | locus YGL227W, strain vid30, active compounds read low 1 | locus YGL240W, strain doc1, active compounds read low 0.992 | locus YGL248W, strain PDE1, active compounds read low 1.01 | locus YGL253W, strain hxk2, active compounds read low 1.01 | locus YGR135W, strain pre9, active compounds read low 0.967 | locus YGR229C, strain SMI1, active compounds read low 0.996 | locus YGR252W, strain gcn5, active compounds read low 1 | locus YHR013C, strain ard1, active compounds read low 1.01 | locus YHR027C, strain rpn1, active compounds read low 0.992 | locus YHR030C, strain SLT2, active compounds read low 0.995 and 1.02 | locus YHR079C, strain IRE1 (second series), active compounds read low 0.981 | locus YHR079C, strain IRE1, active compounds read low 1.04 | locus YHR094C, strain hxt1, active compounds read low 0.989 | locus YHR129C, strain ARP1, active compounds read low 0.988 | locus YHR142W, strain chs7, active compounds read low 1.01 | locus YHR200W, strain rpn10, active compounds read low 0.96 | locus YIL066C, strain RNR3, active compounds read low 1 | locus YIL073C, strain SPO22, active compounds read low 0.86 | locus YIL125W, strain kgd1, active compounds read low 0.987 | locus YIR030C, strain dcg1, active compounds read low 0.975 | locus YJL092W, strain hpr5, active compounds read low 1 | locus YJL095W, strain BCK1 (second series), active compounds read low 1 | locus YJL095W, strain BCK1, active compounds read low 1.03 and 1.04 | locus YJL115W, strain asf1, active compounds read low 1.01 | locus YJL129C, strain trk1, active compounds read low 1 | locus YJL134W, strain LCB3, active compounds read low 0.994 | locus YJL154C, strain vps35, active compounds read low 1.01 | locus YJL164C, strain tpk1, active compounds read low 1.01 | locus YJL166W, strain qcr8, active compounds read low 1.01 | locus YJL168C, strain set2, active compounds read low 0.99 | locus YJL187C, strain SWE1 (second series), active compounds read low 1.03 | locus YJR043C, strain POL32, active compounds read low 1.02 | locus YJR066W, strain TOR1, active compounds read low 0.955

Reference: PubChem BioAssay AID1159580 (chemical genetic matrix, 2015)
